An excerpt weighted towards active compounds, which were near 12% of everything screened.
HP1b binding inh: HTS for Inhibitors of HP1-beta Chromodomain Interactions with Methylated Histone Tails; Chromobox protein homolog 1 (Homo sapiens), P83916; AlphaScreen HP1-beta / biotin-H3K9me3 peptide binding; Potency, µM (highest dose often 114 µM), for the others: at the top dose activity change, negative = inhibition, actives largely listed as inhibitors; 0.56% of 390,000 active; AID 540317, 2011; note: nearly all actives have a fitted effect of over 70% in size
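AlphaScreen: HP1-beta (50 nM) preformed 30 min with biotin-H3(1-18)K9me3 peptide (50 nM) in PBS pH 7.4, 0.01% Tween-20. Compound added for 30 min at RT, then streptavidin donor/nickel chelate acceptor beads (10 ug/mL) for 30 min.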
G9a inh: qHTS Assay for Inhibitors of Histone Lysine Methyltransferase G9a. Histone-lysine N-methyltransferase EHMT2 (Homo sapiens), Q96KQ7. 8.8% of 350,000 active. AID 504332, 2011. G9a H3K9 monomethylation, AlphaScreen, 2 h. Potency, µM (doses to about 102 µM), for inactives: top-dose activity, negative = inhibition, actives largely listed as inhibitors; note: % is set by controls: 0 for no effect and ±100 for the full control effect; nearly all actives have a fitted effect of over 75% in size
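Enzyme 20 nM + cpd, 15 min RT; add b-H3K9 pep 500 nM / SAM 20 uM; 2 h RT; anti-H3K9me1 Ab 0.5 ug/mL + SA donor / anti-rabbit acceptor beads 20 ug/mL each, 10 min; AlphaScreen read.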
TDP1 inh: qHTS Assay for Inhibitors of Tyrosyl-DNA Phosphodiesterase (TDP1) | Tyrosyl-DNA phosphodiesterase 1 (Homo sapiens), Q9NUW8 | recombinant TDP1, AlphaScreen DNA substrate cleavage | Potency, µM (series often up to 130 µM), inactives show at the top dose activity change, negative = inhibition, most hits filed as inhibitors | 0.28% of 350,000 active | AID 485290, 2010; note: % is set by controls: 0 for no effect and ±100 for the full control effect; nearly all actives have a fitted effect of over 40% in size
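Here, a 5' biotin and 3' phosphotyrosine-FITC DNA oligonucleotide reports Tdp1 activity: intact substrate bridges AlphaScreen beads, while cleavage leaves a 3' phosphate and drops signal. All incubations at room temperature.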
BAZ2B block: qHTS Assay for Inhibitors of BAZ2B. Bromodomain adjacent to zinc finger domain protein 2B (Homo sapiens), Q9UIF8. AlphaScreen BAZ2B-H3K14Ac peptide displacement. Potency, µM (series often up to 114 µM), for the others: at the top dose activity change, negative = inhibition, actives largely listed as inhibitors. 4.4% of 360,000 active; note: % is set by controls: 0 for no effect and ±100 for the full control effect; nearly all actives have a fitted effect of over 60% in size
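Multi-concentration screen (max 110 uM) measuring displacement of acetylated histone H3 peptide from BAZ2B by AlphaScreen, using 50 nM protein, 50 nM peptide and 10 ug/mL streptavidin donor plus Ni-chelate acceptor beads.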
Sfp PPTase inh: qHTS Assay for Inhibitors of Bacillus subtilis Sfp phosphopantetheinyl transferase (PPTase); Biochemical Sfp PPTase activity, qHTS; Potency, µM, without a hit: largest response in the series, negative = inhibition, usual class: inhibitors; 3.5% of 310,000 active;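 note: the enzyme is Sfp with the accession as filed and its product quenches rhodamine fluorescence; 0% = enzyme reaction without inhibitor and -100% = no enzyme wells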
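Fluorescence-quenching assay: 15 nM Sfp-PPTase preincubated 15 min at room temperature with compound, then 5 uM rhodamine-CoA and 12.5 uM BHQ-2-labelled YbbR peptide added. Fluorescence (ex 525/em 598 nm) read at start and after 30 min; difference gives rate.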
JMJD2A Tudor: qHTS Assay for Inhibitors of JMJD2A-Tudor Domain. Lysine-specific demethylase 4A (Homo sapiens), O75164. AlphaScreen JMJD2A-Tudor / H3K4me3 peptide binding. Potency, µM (titrated, usually from 114 µM), inactives show at the highest dose activity change, negative = inhibition, usual class: inhibitors. 4.4% of 390,000 active. AID 504339, 2011; note: % is set by controls: 0 for no effect and ±100 for the full control effect; nearly all actives have a fitted effect of over 50% in size
An asterisk follows results filed as active; ? = inconclusive; · = no result shown; [ ] = another dose, or the depositor's remark. Calls come from the whole dose curve; as a rule, active = well fitted curve in the direction sought with a large enough effect; inconclusive = small, poorly fitted or top-dose-only effect, or another doubt; inactive = no such curve, though single readings can be large; an effect the other way counts as inactive or inconclusive. Potency is the fitted concentration of half-maximal effect.

SMILES | HP1b binding inh | G9a inh | TDP1 inh | BAZ2B block | Sfp PPTase inh | JMJD2A Tudor
CCC(c1nnc(SCc2nc3ccccc3s2)n1Cc1ccccc1)N(C)C (centres undefined) | 17% | 50µM* | 4% | -26% | -15% | -28%
C#C[C@]1(OC(C)=O)CC[C@H]2[C@@H]3CCC4=C/C(=N/O)CC[C@@H]4[C@H]3CC[C@@]21CC | · | -43%[12.7 µM] | · | · | 79µM* | ·
CCN(CC)S(=O)(=O)c1ccc(C)c(NC(=S)N2CCN(c3ccccn3)CC2)c1 | -9% | 32µM* | · | -17% | ? | -27%
Cc1cccc(NC2=NC3(CCCCC3)N=C(N)N2)c1 | 14% | · | · | · | · | -10%
COc1ccc([N+](=O)[O-])c(S(=O)(=O)c2ccc(Cl)cc2)n1 | 33% | 18µM* | 12% | -29% | ? | -28%
CC1(C)CC(=O)C2=C(C1)OC(N)=C(C#N)[C@@H]2c1ccccc1[N+](=O)[O-] | -9% | · | 71µM* | -7% | ? | -9%
CCOc1cc(C2CC(=O)NC3=C2C(=O)C(C(=O)OC)C(C)C3)cc(Cl)c1O (centres undefined) | 6% | 50µM* | 0% | ? | 5% | -28%
O=C(Nc1cc(C(F)(F)F)ccc1N1CCCCC1)c1ccc(Br)o1 | 5% | 0% | -8% | ? | 4% | 8%
Cn1c(CN2CCOCC2)nc2cc(NC(=O)COc3ccccc3)ccc21 | -19% | -2% | 3% | -14% | 22% | 56µM*
CSc1cccc(CNC(=O)CC2C(=O)NCCN2CC(C)(C)C)c1 (centres undefined) | 29% | 40µM* | -1% | -18% | -4% | -15%
COC(=O)C1CC23C=CCN4CCC5(c6ccccc6NC15C2C)C43 (centres undefined) | 30%[57 µM] | 40µM* | · | -24% | 4% | ?
COC(=O)CCc1ccc(O)cc1 | 7% | -1%[12.7 µM] | · | -4% | 27% | -16%
NC1=NC2(CCCC2)N=C(Nc2ccccc2)N1 | -6% | 8% | -3% | 1% | 3% | 35µM*
O=C(Nc1cccnc1Cl)c1ccc(=O)oc1 | 2% | 35µM* | · | 56µM* | ? | ?
CC1(C(=O)NC2CCCCC2)Cc2ccccc2C(=O)N1Cc1ccc(Cl)cc1 (centres undefined) | 39% | 7%[59 µM] | 5% | 4% | · | 1%
CC(C)c1ccc(S(=O)(=O)N2CCN(C(=O)Cc3ccsc3)CC2)cc1 | 38% | ? | -5% | -34% | · | -8%
CCNC(C(=O)c1c[nH]c2c(CC)cccc12)c1ccccc1 (centres undefined) | 12% | ? | 4% | -24% | -7% | -8%
Cc1ccc(CCNC(=O)c2cc3c(s2)-c2ccccc2OC3)cc1 | 22% | -33%[59 µM] | 40µM* | ? | · | ?
COc1ccc(C(=O)N2CCCC(C(N)=O)C2)cc1S(=O)(=O)N1CCOCC1 (centres undefined) | 25% | ? | 1% | 1% | · | -9%
Cn1c2ccsc2c2cnn(Cc3ccccc3F)c(=O)c21 | · | · | -3% | · | · | -24%
CC(Sc1nc2ccccc2c(=O)n1CC1CCCO1)C(=O)Nc1ccc(S(N)(=O)=O)cc1 (centres undefined) | 16% | -45%[59 µM] | · | 3% | · | -18%
CCCCCn1c(=O)[nH]c2cc(C(=O)NCc3ccccn3)ccc2c1=O | 11% | 40µM* | -10% | 79µM* | -5% | ?
CC(=O)c1sc(Nc2cccc(C)c2)nc1C | 45% | 39% | -3% | 50µM* | 12% | 0%
COc1cccc(NC(=O)C2CCC(CNS(=O)(=O)c3csc(C(N)=O)c3)CC2)c1 (centres undefined) | 25% | -1%[59 µM] | 3% | 3% | · | -9%
c1ccc(-c2ccc(-c3ccccc3)[nH]2)cc1 | -13%[57 µM] | · | · | · | · | ?
SMILES | HP1b binding inh | G9a inh | TDP1 inh | BAZ2B block | Sfp PPTase inh | JMJD2A Tudor
CC(Cc1nnc(N)s1)c1ccccc1 (centres undefined) | -15% | 32µM* | 4% | 11% | 50µM* | -11%
Cc1c(P(=S)(c2ccccc2)c2ccccc2)c2ccccc2n1CCCc1ccccc1 | · | · | 1% | · | · | -2%
CC(=O)Nc1ccc(C(=O)OCC(=O)Nc2c(F)cccc2F)cc1 | 22% | 29% | 0% | -18% | -2% | -13%
COc1ccccc1-n1c(-c2ccccc2)n[nH]c1=S | 12% | · | 5% | -24% | 71µM* | 2.8µM*
Cc1ccc(C(=O)c2c(NC(=O)c3cccnc3)sc3c2CCCC3)cc1 | -31% | ? | 10% | ? | ? | 56µM*
Cc1ccc(N(CC(=O)N2CCCC2)S(C)(=O)=O)c(C)c1 | 29% | 32% | · | 2% | 21% | -10%
CCCCC(=O)Nc1sc2c(c1-c1nc3ccccc3s1)CCN(C(C)=O)C2 | · | -21%[59 µM] | 5% | 8% | ? | ·
C=CCN=Cc1sc2ccc(OCC)cc2c1O | · | 45µM* | 3% | -11% | ? | ·
Cn1c(SCC(=O)c2ccccc2)nnc1-c1cnccn1 | ? | 20µM* | · | ? | ? | 25µM*
CCC(Sc1ccc2nnc(-c3ccc(F)cc3)n2n1)C(=O)O (centres undefined) | -14% | ? | 8% | -6% | 2% | ?
CC1(C(=O)c2ccccc2)C2c3c(ccc4ccccc34)OC(=O)C21C(=O)N1CCOCC1 (centres undefined) | -11% | 79µM* | 6% | ? | 5% | -27%
Cc1ccc(Cl)cc1NC(=O)C[n+]1ccc(Cc2ccc([N+](=O)[O-])cc2)cc1 | 21% | 25µM* | 5% | -4% | 45µM* | ?
CCC(CC)CN1C(Nc2ccccc2)=NC[C@@H]1C | 39% | 5% | · | -17% | 10% | 2%
COc1ccccc1C(=O)NCc1nnnn1-c1ccc(C)c(C)c1 | 19%[57 µM] | 15%[59 µM] | 3% | 8% | · | -10%
S=c1[nH]nc(-c2ccc(Cl)cc2)n1/N=C/c1cccs1 | 19% | · | · | -10% | -10% | -19%
